Compound activity (PubChem BioAssay)
HP1b binding inh – HTS for Inhibitors of HP1-beta Chromodomain Interactions with Methylated Histone Tails; Chromobox protein homolog 1 (Homo sapiens), P83916; AlphaScreen HP1-beta / biotin-H3K9me3 peptide binding; Potency, µM (top dose mostly 114 µM), inactives show top-dose activity change, negative = inhibition, most hits filed as inhibitors; 390,000 compounds, 0.56% hits; further: nearly all actives have a fitted effect of over 70% in size
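Compound inhibition of the preformed complex between 50 nM HP1-beta and 50 nM biotinylated H3K9me3 peptide was read by AlphaScreen. Buffer was PBS pH 7.4 with 0.01% Tween-20. Incubations ran 30 min at room temperature, with 10 ug/mL donor/acceptor beads.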
JMJD2A Tudor – qHTS Assay for Inhibitors of JMJD2A-Tudor Domain; AlphaScreen JMJD2A-Tudor / H3K4me3 peptide binding; Lysine-specific demethylase 4A (Homo sapiens), O75164; Potency, µM (highest dose often 114 µM), without a hit: top-dose activity change, negative = inhibition, hits mostly inhibitors; 390,000 compounds, 4.4% hits; further: on the % scale 0 is the no-effect control and ±100 the full control effect; nearly all actives have a fitted effect of over 50% in size
G9a block – qHTS Assay for Inhibitors of Histone Lysine Methyltransferase G9a | Histone-lysine N-methyltransferase EHMT2 (Homo sapiens), Q96KQ7 | G9a H3K9 monomethylation, AlphaScreen, 2 h | Potency, µM (titrated, usually from 102 µM), for inactives: at the highest dose activity, negative = inhibition, actives largely listed as inhibitors | 350,000 compounds, 8.8% hits; further: on the % scale 0 is the no-effect control and ±100 the full control effect; nearly all actives have a fitted effect of over 75% in size
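AlphaScreen read-out: biotin-H3K9 peptide (500 nM) methylation by 20 nM enzyme with 20 uM SAM, 2 h at room temperature after 15 min compound preincubation; anti-monomethyl H3K9 antibody plus donor/acceptor beads, 10 min dark.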
PLK1 PBD block – qHTS for Inhibitors of PLK1-PDB (polo-like kinase 1 - polo-box domain): Primary Screen; 360,000 compounds, 2.8% hits; Potency, µM, for the others: max response, negative = inhibition, usual class: inhibitors; Serine/threonine-protein kinase PLK1 (Homo sapiens), P53350; Plk1 PBD binding of FITC phosphopeptide, fluorescence polarization; further: series mostly up to about 57 µM; on the % scale 0 is the no-effect control and ±100 the full control effect; nearly all actives have a fitted effect of over 65% in size
12-LOX inh – Primary qHTS assay for inhibitors of human arachidonate 12S-lipoxygenase (ALOX12): Round 2. 580,000 compounds, 1.1% hits. Potency, µM (series often up to 108 µM), for inactives: top-dose activity change, negative = inhibition, actives largely listed as inhibitors. purified 12hLO, xylenol orange hydroperoxide absorbance. Polyunsaturated fatty acid lipoxygenase ALOX12 (Homo sapiens), P18054. AID 1671190, 2021; further: on the % scale 0 is the no-effect control and ±100 the full control effect
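Hydroperoxide product was detected by ferrous iron/xylenol orange as the 573 to 405 nm absorbance ratio. Arachidonic acid at 40 uM (final) was turned over for 30 min at room temperature by 150 nM human 12hLO, pH 7.0 Hepes buffer, after 15 min compound preincubation.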
BAZ2B block – qHTS Assay for Inhibitors of BAZ2B; Bromodomain adjacent to zinc finger domain protein 2B (Homo sapiens), Q9UIF8; AlphaScreen BAZ2B-H3K14Ac peptide displacement; Potency, µM (series often up to 114 µM), for the others: top-dose activity change, negative = inhibition, actives largely listed as inhibitors; 360,000 compounds, 4.4% hits; AID 504333, 2011; further: on the % scale 0 is the no-effect control and ±100 the full control effect; nearly all actives have a fitted effect of over 60% in size
Target sequence (Q9UIF8 whole entry, looked up, the tested form may be a part): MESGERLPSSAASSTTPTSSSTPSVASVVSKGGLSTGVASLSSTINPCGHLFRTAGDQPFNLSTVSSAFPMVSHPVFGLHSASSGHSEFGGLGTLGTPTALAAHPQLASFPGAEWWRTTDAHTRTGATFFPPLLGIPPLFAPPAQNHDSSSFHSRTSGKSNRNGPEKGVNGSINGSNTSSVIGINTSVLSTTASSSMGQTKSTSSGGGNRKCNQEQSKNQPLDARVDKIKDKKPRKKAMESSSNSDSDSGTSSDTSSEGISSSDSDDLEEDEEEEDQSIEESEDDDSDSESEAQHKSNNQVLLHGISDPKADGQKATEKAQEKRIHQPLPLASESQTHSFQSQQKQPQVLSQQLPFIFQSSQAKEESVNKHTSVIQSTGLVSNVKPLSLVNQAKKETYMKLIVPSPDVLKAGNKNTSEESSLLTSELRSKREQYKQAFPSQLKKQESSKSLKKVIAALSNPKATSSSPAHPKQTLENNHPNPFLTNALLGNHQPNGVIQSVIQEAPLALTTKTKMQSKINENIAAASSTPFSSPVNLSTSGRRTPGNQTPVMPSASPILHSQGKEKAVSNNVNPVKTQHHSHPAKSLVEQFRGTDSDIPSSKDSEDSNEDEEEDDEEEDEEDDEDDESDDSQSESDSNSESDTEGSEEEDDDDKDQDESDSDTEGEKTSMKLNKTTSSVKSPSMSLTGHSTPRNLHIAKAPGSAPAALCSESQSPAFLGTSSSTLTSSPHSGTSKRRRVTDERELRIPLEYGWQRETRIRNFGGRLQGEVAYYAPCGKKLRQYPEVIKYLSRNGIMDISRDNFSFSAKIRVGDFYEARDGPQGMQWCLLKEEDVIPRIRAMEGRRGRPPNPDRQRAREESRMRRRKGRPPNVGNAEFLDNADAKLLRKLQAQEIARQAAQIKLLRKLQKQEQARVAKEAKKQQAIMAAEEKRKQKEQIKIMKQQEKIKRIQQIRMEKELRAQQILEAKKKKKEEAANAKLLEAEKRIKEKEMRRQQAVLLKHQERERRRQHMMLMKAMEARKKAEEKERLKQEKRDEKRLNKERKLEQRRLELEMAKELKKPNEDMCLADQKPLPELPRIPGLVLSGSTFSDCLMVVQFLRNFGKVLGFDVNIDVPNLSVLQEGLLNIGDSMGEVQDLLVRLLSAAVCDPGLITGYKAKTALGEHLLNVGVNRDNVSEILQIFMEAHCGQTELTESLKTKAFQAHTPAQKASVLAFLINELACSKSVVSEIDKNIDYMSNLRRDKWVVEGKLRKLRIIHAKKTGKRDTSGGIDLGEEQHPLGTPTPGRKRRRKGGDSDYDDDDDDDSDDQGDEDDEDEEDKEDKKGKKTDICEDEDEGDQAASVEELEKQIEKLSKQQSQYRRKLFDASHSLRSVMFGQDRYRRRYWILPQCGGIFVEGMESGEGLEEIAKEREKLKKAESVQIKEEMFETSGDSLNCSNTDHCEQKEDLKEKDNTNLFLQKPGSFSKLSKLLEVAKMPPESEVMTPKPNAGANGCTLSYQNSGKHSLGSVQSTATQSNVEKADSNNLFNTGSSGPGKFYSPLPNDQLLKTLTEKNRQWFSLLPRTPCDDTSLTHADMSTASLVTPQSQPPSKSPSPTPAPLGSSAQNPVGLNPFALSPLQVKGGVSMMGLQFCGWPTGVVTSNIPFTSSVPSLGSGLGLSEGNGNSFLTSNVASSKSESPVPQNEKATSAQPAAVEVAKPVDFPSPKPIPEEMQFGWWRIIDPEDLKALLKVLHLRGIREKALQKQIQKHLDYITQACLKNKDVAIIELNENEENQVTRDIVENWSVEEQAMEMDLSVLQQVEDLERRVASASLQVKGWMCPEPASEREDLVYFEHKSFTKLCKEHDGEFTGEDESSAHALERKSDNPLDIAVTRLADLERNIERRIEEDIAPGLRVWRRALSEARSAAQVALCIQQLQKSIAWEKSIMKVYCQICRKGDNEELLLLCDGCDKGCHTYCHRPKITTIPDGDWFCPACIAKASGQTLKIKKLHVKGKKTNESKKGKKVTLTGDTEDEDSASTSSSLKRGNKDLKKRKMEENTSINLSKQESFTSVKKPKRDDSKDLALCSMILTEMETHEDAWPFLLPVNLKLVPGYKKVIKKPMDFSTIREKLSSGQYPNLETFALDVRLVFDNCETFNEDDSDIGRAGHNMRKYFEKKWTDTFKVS
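BAZ2B 50 nM plus b-H3(5-23)K14Ac 50 nM, PBS pH 7.4/0.01% Tween-20, 30 min RT; compound added (max 110 uM), 30 min RT; streptavidin donor/Ni-chelate acceptor beads 10 ug/mL final, 20 min dark; AlphaScreen read.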
Active calls of the source: *; ? = inconclusive; · = no result given; [ ] = remark or other dose. Shown are actives, neighbours in structure and some others; about 9% of the full set was active somewhere. The call rests on the fitted dose curve; in most records, active means well fitted curve in the direction sought with a large enough effect; inconclusive means small, poorly fitted or top-dose-only effect, or another doubt; inactive means no such curve, though single readings can be large; an effect the other way counts as inactive or inconclusive. Potency means the concentration at half of the fitted maximal effect.

SMILES	HP1b binding inh	JMJD2A Tudor	G9a block	PLK1 PBD block	12-LOX inh	BAZ2B block
CCN(CC)CC(O)Cn1c(C)c(-c2ccccc2)c2cc([N+](=O)[O-])ccc21 (configuration not stated)	-12%	?	45µM*	-7%	0%	?
COc1ccc(S(=O)(=O)N2CCOC23CCN(S(=O)(=O)c2ccc(F)cc2)CC3)cc1	35%	-5%	-34%	0%	12%	-20%
C[n+]1cccc(CNC(=O)/C=N/O)c1	10%	?	40µM*	0%	444%	56µM*
COc1cccc(N2CCN(C(=O)CCc3conc3-c3ccccc3)CC2)c1	·	·	·	·	-1%	·
CCCCn1c2ccc(F)cc2c2nnc(SCCN3CCCCC3)nc21	31%	-28%	6%	-15%	?	0%
Cc1ccc(CN2CCC(CNc3nccc(-c4ccccn4)n3)CC2)o1	·	·	·	·	106%	·
CCC1(CC)NC(=O)N(CC(=O)OCC(=O)NC(=O)c2ccc(Cl)cc2)C1=O	24%	-6%	3%	0%	40%	5%
COc1cc(C2C3=C(COC3=O)Oc3cc4c(cc32)OCO4)cc(OC)c1OC(C)=O (configuration not stated)	26%	-1%	·	1%	?	·
C=CCOc1cccc(C2C(C(=O)c3ccco3)=C(O)C(=O)N2CCN2CCOCC2)c1 (configuration not stated)	48%	?	-27%[12.7 µM]	-17%	?	?
Oc1ccc(N=Nc2nc(-c3ccccc3)c(-c3ccccc3)[nH]2)cc1	-72%	22µM*	20µM*	4%	?	11µM*
S=c1[nH]nc(-c2ccc3ccccc3n2)n1-c1ccccc1	27%	?	1.6µM*	-24%	?	-1%
NC1=NC(=Nc2cccc(S(N)(=O)=O)c2)c2ccccc21	43%	-13%	-1%	0%	14%	-2%
COc1ccc(NC(=S)NCC(c2cccnc2)N2CCOCC2)cc1 (configuration not stated)	24%	-13%	-6%	-6%	-1%	1%
CCOC(=O)C1CCN(CCC(=O)Nc2ccccc2Cl)CC1	28%	-1%	-35%[59 µM]	24µM*	-29%	1%
Cc1nc(N)ncc1C(=O)N1CC[C@@H]2[C@@H](CCC(=O)N2CCCO)C1	·	·	·	·	37%	·
Oc1ccc(/C=N/Nc2nc(N3CCCC3)nc(N3CCCC3)n2)cc1O	10%	?	10µM*	-9%	-18%	-22%
COc1ccc(Cl)cc1NC(=O)CC(=O)Nc1cc(Cl)ccc1OC	-8%	-23%	24%	-5%	1%	2%
Cc1ccc2nc3c(cc(C(=O)NCc4cccnc4)c(=N)n3C(C)C)c(=O)n2c1	·	·	40µM*	·	·	1%
Cc1cc(C)cc(C(=O)Nc2ccc(-c3cn4cccnc4n3)cc2)c1	53%	2%	5%[59 µM]	·	-9%	4%
Nc1ccc(-c2nc3ccccc3o2)cc1	19%	40µM*	-44%[2.33 µM]	7%	0%	1%
Cc1cc(NC(=O)c2coc(=O)c(Br)c2)ccc1C(C)C	29%	-8%	50µM*	1%	-29%	13%
